Screening results as filed in PubChem.
DT40 TDP1 CPT – growth inhibition of DT40 Tdp1-/-;hTDP1 cells with camptothecin (screen for TDP1 inhibitors). Potency, µM (titrated, usually from 46.2 µM), inactives show at the top dose activity change, negative = growth inhibition, hits mostly inhibitors. AID 686979. chicken DT40 Tdp1-/-;hTDP1 cells + 20 nM CPT, ATP luminescence, 48 h. hit rate 12% among 420,000; also: nearly all actives have a fitted effect of over 55% in size
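Chicken DT40 Tdp1-/- cells complemented with human TDP1, 400 cells/well, exposed to compounds plus 20 nM camptothecin for at least 48 h at 37 C; viability read as ATP content by CellTiter-Glo luminescence.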
HT1080NT lethal – kills 2HG-producing HT-1080-NT fibrosarcoma cells | HT-1080-NT fibrosarcoma viability, CellTiter-Glo ATP luminescence, 48 h | Potency, µM (top dose mostly 46.1 µM), for inactives: at the highest dose activity, negative = less viability, usual class: cytotoxic | hit rate 1.6% among 360,000 | AID 686970;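 also: NT is the 2HG producing partner of a matched IDH1 knockdown line; 0% = DMSO-treated cells and -100% = media-only wells without cells; nearly all actives have a fitted effect of over 55% in size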
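A 48-hour cytotoxicity screen used HT-1080-NT cells plated 2 hours before compound delivery. ATP-based CellTiter-Glo luminescence measured viability, normalized to DMSO and no-cell controls.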
KB-V1 cytotox – kills drug-selected multidrug resistant KB-V1 cells. hit rate 3.4% among 400,000. Potency, µM (doses to about 46.1 µM), usual class: cytotoxic. KB-V1 MDR cells viability, CellTiter-Glo, 72 h. AID 1347076; also: nearly all actives have a fitted effect of over 60% in size
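Cytotoxicity via CellTiter-Glo luminescence after 72 h compound exposure at 37 degrees C. Cells: drug-selected KB-V1 line, DMEM phenol-red free plus 10% FBS. Compounds tested at multiple concentrations; normalized data fitted to concentration-effect curves.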
HT1080 IDH1KD tx – toxicity to HT-1080 IDH1 knockdown cells (counter line); HT-1080 IDH1 knockdown viability, ATP luminescence, 48 h; Potency, µM (top dose mostly 46.1 µM), without a hit: at the highest dose activity, negative = toxicity, most hits filed as cytotoxic; hit rate 2% among 360,000;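 also: 0% = DMSO wells and -100% = cell-free medium wells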
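Knockdown cells (IDH1KD HT-1080) received compounds 2 h after plating at 750 cells/well and were kept 48 h at 37 °C in 5% FBS RPMI. A CellTiter-Glo luminescence read gave % activity for curve fitting.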
DT40 TDP1 no CPT – qHTS for Inhibitors of human tyrosyl-DNA phosphodiesterase 1 (TDP1): qHTS in cells in absence of CPT; AID 686978, 2013; Potency, µM (titrated, usually from 46.2 µM), without a hit: at the top dose activity change, negative = growth inhibition, actives largely listed as inhibitors; hit rate 15% among 420,000; DT40 Tdp1-/- hTDP1 cells, no CPT, ATP luminescence, 48 h; also: nearly all actives have a fitted effect of over 55% in size
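Luminescent ATP content (CellTiter-Glo) served as the growth readout. Knockout chicken DT40 cells expressing human TDP1 were exposed to compounds without camptothecin for a minimum 48 hr at 37 °C.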
KB-3-1 cytotox – kills parental KB-3-1 adenocarcinoma cells; KB-3-1 viability, CellTiter-Glo ATP luminescence, 72 h; Potency, µM (series often up to 46.1 µM), hits mostly cytotoxic; hit rate 1.4% among 400,000; also: nearly all actives have a fitted effect of over 60% in size
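Viability of parental KB-3-1 cells, measured by CellTiter-Glo luminescence, followed a 72 h incubation at 37 °C with pinned compounds in phenol-red-free DMEM containing 10% FBS.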
The depositor's hits bear a star; i = inactive; ? = inconclusive; . = no result shown; [ ] = dose if it differs, or a comment. Rows were chosen to be rich in hits. Some 19% of all compounds tested hit in one or more screens of this group. Calls follow the shape of the dose curve; as a rule, active = well fitted curve in the direction sought with a large enough effect; inconclusive = small, poorly fitted or top-dose-only effect, or another doubt; inactive = no such curve, though single readings can be large; an effect the other way counts as inactive or inconclusive. Unless noted, % is scaled to controls: 0 for no effect and ±100 for the full control effect; potency is read from the fitted curve at half-maximal effect.

SMILES | DT40 TDP1 CPT | HT1080NT lethal | KB-V1 cytotox | HT1080 IDH1KD tx | DT40 TDP1 no CPT | KB-3-1 cytotox
COc1ccc(-c2cc(C)no2)cc1S(=O)(=O)Nc1c(C)cc(C)cc1C | ? | . | i | . | 21µM* | i
O=C(NNC(=O)c1cnccn1)c1ccc(Cl)c(Cl)c1 | 7.3µM* | ? | i | ? | 3.7µM* | ?
COc1ccc(OC)c(CCNC(=O)Cn2nc(C)c3c(C)n(-c4ccccc4)nc3c2=O)c1 | ? | 14% | i | 12% | -9% | i
O=C(Nc1ccc(Cl)cn1)c1cccc(F)c1 | 7.3µM* | ? | 3.7µM* | 8.2µM* | 4.6µM* | 6.5µM*
COc1ccc(CCNC(=O)CSc2nncs2)cc1 | -4% | 5% | i | 9% | -5% | i
C/C(CCc1ccc2c(c1)OCO2)=N\NC(=O)c1ccc(C)cc1C | 1% | -9% | i | -3% | 2.9µM* | i
CCN(C(=O)COC(=O)c1ccc(OCc2c(C)noc2C)cc1)c1ccccc1 | ? | 3% | i | -3% | 13µM* | i
COc1ccc(CNC(=O)C2Cc3c(-c4cccc(F)c4)ccnc3O2)cc1OC (stereo not given) | 8.2µM* | ? | i | 4% | ? | i
CCOc1ccc(NC(=S)N(CCCN2CCCC2)Cc2cccn2Cc2ccc(Cl)cc2)cc1 | 15µM* | ? | i | -16% | ? | i
CCC(=O)N(C1=C(NC(C)C)C(=O)c2ccccc2C1=O)C(C)C | 21µM* | -16% | ? | -3% | 9.2µM* | ?
Cc1ccc(-n2nnnc2SCC(=O)c2cc(C)n(CC3CCCO3)c2C)cc1 (stereo not given) | -28% | 6% | ? | 16% | -20% | i
O=C(/C=C/c1cn(-c2ccccc2)nc1-c1cccc(Cl)c1)N1CCN(c2ccccn2)CC1 | ? | -29% | 23µM* | -4% | ? | ?
N#CCc1nn(-c2ccc(F)cc2)c(N)c1C#N | -8% | -6% | i | 1% | -21% | i
Cc1cccc(NC(=O)CSCC(=O)Nc2ccc(S(=O)(=O)N3CCCCC3)cc2)c1 | ? | -12% | i | -16% | -63% | i
CCCCC(=O)Nc1ccc(NCc2ccc(C)s2)cc1 | ? | -28% | i | -17% | 3.7µM* | i
C#CCN(C[C@H]1[C@H](OC(=O)NCc2ccccc2)[C@H](OC(=O)NCc2ccccc2)C[C@H]2C(=O)N(c3ccccc3)C(=O)[C@@H]12)S(=O)(=O)c1ccc(C)cc1 | -23% | 0% | i | 0% | -15% | i
CCOC(=O)c1sc(C)c2c1NC(C)(c1cccs1)NC2=O (stereo not given) | ? | -28% | 5.2µM* | ? | ? | i
Cn1c(SCC(=O)Nc2cccc(C(=O)O)c2)nnc1-c1cc2cc(Br)ccc2o1 | 7% | 1% | i | 7% | 0% | i
CCc1ccc(NC(=O)CSCc2nc(N)nc(Nc3ccccc3CC)n2)cc1 | 15µM* | -2% | i | -7% | ? | i
CC1(C)CC2CC(C)(CN2S(=O)(=O)c2ccc(C(=O)Nc3cc(S(=O)(=O)N4CCOCC4)ccc3Cl)cc2)C1 (stereo not given) | 3.3µM* | 11% | ? | 0% | 2.9µM* | i
CCOc1ccc(C=NNC(=O)c2cccc3ccccc23)cc1OCC | ? | -1% | 23µM* | 15% | 18µM* | i
COCOc1cccc(CN2CCC2(C)C(=O)Nc2ccc3c(c2)OCO3)c1 (stereo not given) | ? | 0% | i | 10% | ? | i
CCC(=O)c1ccc(OCC(=O)N(Cc2nnc(-c3ccccc3Cl)o2)C2CC2)cc1 | ? | 0% | ? | 0% | ? | i
S=C(NCCC(c1ccccc1)c1ccccc1)Nc1cccc(Cl)c1 | ? | ? | ? | ? | 15µM* | i
O=C(Nc1cc(Cl)ccc1Cl)C1Cc2ccccc2O/C1=N\O (stereo not given) | -3% | 3% | i | -12% | -11% | i
SMILES | DT40 TDP1 CPT | HT1080NT lethal | KB-V1 cytotox | HT1080 IDH1KD tx | DT40 TDP1 no CPT | KB-3-1 cytotox
O=C(c1cccc(S(=O)(=O)N2CCc3ccccc32)c1)N1CCN(c2ccccn2)CC1 | ? | ? | ? | 9.2µM* | 23µM* | 6.5µM*
Cc1ccc(S(=O)(=O)Nc2cccc3c2O[C@H](CN(C)C(=O)Nc2cccc4ccccc24)[C@H](C)CN([C@H](C)CO)C3=O)cc1 | 21µM* | -22% | i | -17% | 21µM* | i
C=CCn1c(N)c(C(=O)Nc2cccc(C)c2)c2nc3ccccc3nc21 | -24% | -9% | 21µM* | ? | -15% | i
Cc1ccc2nc(-c3ccc(C#N)cc3)c(Cc3ccccc3C(F)(F)F)n2c1 | 23µM* | ? | i | ? | ? | i
COc1cc(C(=O)Nc2ccc3ccccc3c2)cc(OC)c1OC | ? | 1.3µM* | ? | 0.58µM* | 0.65µM* | ?
COc1cc(CNC(=O)c2cc(-c3cc(Cl)ccc3OC)n[nH]2)cc(OC)c1 | ? | -29% | ? | -10% | ? | i
COC(=O)Cc1ccc(NC(=S)N2CCN(c3ccc(OC)cc3)CC2)cc1 | -19% | 6% | i | 16% | ? | i
Cc1cccc(OCc2nc3ccccc3c(=O)n2N)c1 | ? | 5% | i | 18% | 29µM* | i
COc1ccc(NC(=O)c2cc3c(CO)cnc(C)c3oc2=Nc2cc(OC)cc(OC)c2)cc1 | -23% | -3% | i | 6% | -16% | i
COc1ccccc1NC(=O)c1c(NC(=O)CCC(=O)O)sc2c1CCCCC2 | -18% | -2% | i | -3% | -16% | i
CCCCN1C(=O)C(=O)NC[C@@H]1CC1CCCCC1 | -12% | -15% | i | -5% | ? | i
CCCCCCCCCC(=O)O[C@H](CC(=O)O)C[N+](C)(C)C | 2% | . | . | . | -3% | .
COc1cccc(-c2nc(=S)c3c(o2)CCCC3)c1 | -13% | 9% | i | 3% | -19% | i
C[C@H](O)[C@@H]1C(=O)N2CCc3c([nH]c4ccccc34)[C@@H]2C[C@@H]1N(C)Cc1ccc(Cl)cc1 | ? | 0% | i | 0% | 29µM* | i
CCn1cc(CN2CCC(C(=O)Nc3ccc(Oc4cccnc4)cc3)CC2)c(C)n1 | ? | -2% | i | 2% | ? | i
